Source: PubChem BioAssay (EPA / NIEHS)
Results filed as inconclusive are left out. Calls of active or inactive are those of the source. Rule for the calls, unless noted: active = hit-call score of the fitted dose curve at least 0.9, where 1 is the maximum; inactive = score below 0.9.

What was measured:
[1] = biological target: Myc proto-oncogene protein (Homo sapiens) (UniProt P01106); assay: ATG_Myc_CIS: Attagene CIS-FACTORIAL HepG2 Assay for human Myelocytomatosis (Myc) Proto-Oncogene Transcription Factor (AID 2282990); conditions: HepG2, Attagene cis-reporter transcription factor activity; actives raise or lower the signal
Summary of the method: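 After 24 h chemical treatment of HepG2 cells carrying multiplexed cis-regulated reporter constructs, reporter transcripts quantified by RT-PCR and capillary electrophoresis of fluorescent fragments. Gain or loss fitted against DMSO baseline.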

[2] = ATG_NRF2_ARE_CIS: Attagene CIS-FACTORIAL HepG2 Assay for human Nuclear Factor Erythroid 2 Related Factor 2 (NFR2) response to Antioxidant Response Elements (ARE) (AID 2282992); conditions: HepG2 Attagene ARE/NRF2 reporter, transcription factor activity; actives raise or lower the signal;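 for AC50: reporter mRNA level measured by RT-PCR and capillary electrophoresis fluorescence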
Summary of the method: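 HepG2 cells transiently transfected with multiplexed cis-regulated reporter transcription units measure endogenous transcription factor activity. Reporter mRNA at 24 h is quantified by RT-PCR, fluorescent labelling and capillary electrophoresis, with bidirectional fitting relative to DMSO.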

[3] = ATG_Oct_MLP_CIS: Attagene CIS-FACTORIAL HepG2 Assay for human Octamer-Binding Transcription Factor (Oct) (AID 2282993); conditions: HepG2 Attagene cis-factorial Oct reporter, mRNA; actives raise or lower the signal
Summary of the method: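 HepG2 cells transiently transfected with cis-element-driven reporter transcription units (endogenous TF activity); 24 h compound exposure. Reporter mRNA quantified by RT-PCR, 6-FAM labelling, HpaI digestion and capillary electrophoresis; bidirectional fit versus DMSO baseline.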

[4] = biological target: Cellular tumor antigen p53 (Homo sapiens) (UniProt P04637); assay: ATG_p53_CIS: Attagene CIS-FACTORIAL HepG2 Assay for human p53 Transcription Factor (AID 2282994); conditions: HepG2 p53 cis-element reporter, Attagene mRNA; actives raise or lower the signal
Summary of the method: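 HepG2 cells transiently transfected with multiplexed cis-regulated reporter transcription units read endogenous TF activity. After 24 h compound exposure, reporter mRNA was quantified by RT-PCR, fluorescent labelling, HpaI digestion and capillary electrophoresis; bidirectional fits versus DMSO baseline.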

[5] = biological target: human Peroxisome Proliferator-activated Receptor alpha (PPARa), PPARA (gene 5465) (UniProt Q07869); assay: ATG_PPARa_TRANS: Attagene TRANS-FACTORIAL HepG2 Assay for human Peroxisome Proliferator-activated Receptor alpha (PPARa) (AID 2283001; active = hit-call score of the fitted dose curve at least 0.9, where 1 is the maximum;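 for AC50: potency for gain of reporter signal over DMSO so agonist or activator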)
Summary of the method: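 Read-out is fluorescence of reporter cDNA fragments resolved by capillary electrophoresis after RT-PCR. Human HepG2 liver cells carried transfected PPARa-Gal4 chimera and GAL4-UAS reporter units, treated 24 h; activity scored as increase over DMSO.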

[6] = biological target: human Peroxisome Proliferator-activated Receptor delta (PPARd), PPARD (gene 5467) (UniProt Q03181); assay: ATG_PPARd_TRANS: Attagene TRANS-FACTORIAL HepG2 Assay for human Peroxisome Proliferator-activated Receptor delta (PPARd) (AID 2283002; active = hit-call score of the fitted dose curve at least 0.9, where 1 is the maximum)
Summary of the method: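 Read-out is induced reporter mRNA, quantified by RT-PCR with fluorescent labelling and capillary electrophoresis after 24 h dosing. Cells are HepG2 transiently carrying multiple GAL4-UAS reporter units driven by exogenous NR-GAL4 chimeras; DMSO serves as baseline.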

[7] = biological target: Retinoic acid receptor alpha (Homo sapiens) (UniProt P10276); assay: ATG_RARa_TRANS: Attagene TRANS-FACTORIAL HepG2 Assay for human Retinoic Acid Receptor alpha (RARa) (AID 2283005; active = hit-call score of the fitted dose curve at least 0.9, where 1 is the maximum)
Summary of the method: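 Reporter transcripts, measured by RT-PCR with fluorescent labeling and capillary electrophoresis after 24 h dosing, reflect activity of an exogenous human RARa–GAL4 fusion in transiently transfected HepG2. Fitted for increase relative to DMSO.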

[8] = biological target: Peroxisome proliferator-activated receptor gamma (Homo sapiens) (UniProt P37231); assay: ATG_PPARg_TRANS: Attagene TRANS-FACTORIAL HepG2 Assay for human Peroxisome Proliferator-activated Receptor-gamma (PPARg) (AID 2283007; active = hit-call score of the fitted dose curve at least 0.9, where 1 is the maximum)
Summary of the method: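 HepG2 cells are transiently transfected with GAL4-UAS reporter units driven by chimeric NR-Gal4 fusions and dosed for 24 h. Reporter mRNA is quantified by RT-PCR, 6-FAM labelling, HpaI digestion and capillary electrophoresis. Induction is scored against DMSO.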

[9] = biological target: Nuclear receptor subfamily 1 group I member 2 (Homo sapiens) (UniProt O75469); assay: ATG_PXR_TRANS: Attagene TRANS-FACTORIAL HepG2 Assay for human Pregnane X Receptor (PXR) (AID 2283008; active = hit-call score of the fitted dose curve at least 0.9, where 1 is the maximum)
Summary of the method: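 HepG2 cells transiently transfected with multiple reporter units, here a PXR-GAL4 chimera driving a GAL4-UAS reporter; 24 h compound exposure. Reporter mRNA measured by RT-PCR, FAM labelling and capillary electrophoresis; gain of signal fitted against DMSO baseline.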

[10] = biological target: human Retinoic Acid Receptor gamma (RARg), RARG (gene 5916) (UniProt P13631); assay: ATG_RARg_TRANS: Attagene TRANS-FACTORIAL HepG2 Assay for human Retinoic Acid Receptor gamma (RARg) (AID 2283009; active = hit-call score of the fitted dose curve at least 0.9, where 1 is the maximum)
Summary of the method: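 HepG2 transiently transfected with GAL4-UAS reporter units and chimeric NR-Gal4 constructs; 24 h compound exposure. Reporter mRNA quantified by RT-PCR, FAM labeling, HpaI digestion and capillary electrophoresis; gain-of-signal versus DMSO.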

[11] = biological target: human RAR-related Orphan Receptor beta (RORb), RORB (gene 6096) (UniProt Q92753); assay: ATG_RORb_TRANS: Attagene TRANS-FACTORIAL HepG2 Assay for human RAR-related Orphan Receptor beta (RORb) (AID 2283010; active = hit-call score of the fitted dose curve at least 0.9, where 1 is the maximum)
Summary of the method: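 HepG2 cells transiently transfected with GAL4-UAS reporter units expressing chimeric NR-Gal4 protein; reporter mRNA measured 24 h after dosing by RT-PCR, 6-FAM labelling and capillary electrophoresis. Gain-of-signal fitted relative to DMSO baseline.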

[12] = biological target: human RAR-related Orphan Receptor gamma (RORg), RORC (gene 6097) (UniProt P51449); assay: ATG_RORg_TRANS: Attagene TRANS-FACTORIAL HepG2 Assay for human RAR-related Orphan Receptor gamma (RORg) (AID 2283011; active = hit-call score of the fitted dose curve at least 0.9, where 1 is the maximum)
Summary of the method: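 Activity is scored as increase in GAL4-UAS reporter mRNA over DMSO, detected by fluorescent RT-PCR and capillary electrophoresis in HepG2 cells transiently expressing a RORg-Gal4 chimera, 24 h after dosing.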

[13] = BSK_3C_TissueFactor: BioMAP Diversity Plus: 3C Assay for Tissue Factor Biomarker Activity (AID 2282997); conditions: BioMAP 3C HUVEC, tissue factor biomarker readout; actives raise or lower the signal
Summary of the method: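 Values derive from bidirectional curve fitting against DMSO of Tissue Factor ELISA signals, taken 24 h after dosing primary human umbilical vein endothelial cells.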

[14] = BSK_3C_uPAR: BioMAP Diversity Plus: 3C Assay for Urokinase-type plasminogen activator receptor (uPAR) Biomarker Activity (AID 2282998); conditions: BioMAP 3C HUVEC, uPAR biomarker ELISA; actives raise or lower the signal
Summary of the method: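 Primary human umbilical vein endothelial cells, 3C system; surface uPAR measured by ELISA 24 h after dosing. Cytotoxicity via SRB total protein in parallel cultures; bidirectional fit against DMSO.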

[15] = BSK_3C_VCAM1: BioMAP Diversity Plus: 3C Assay for Vascular cell adhesion molecule 1 (VCAM1) Biomarker Activity (AID 2282999); conditions: BioMAP 3C HUVEC, VCAM1 ELISA, cytokine-stimulated; actives raise or lower the signal
Summary of the method: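 Endothelial cells from human umbilical vein are treated with test chemical. At 24 h, VCAM-1 is measured by ELISA, and responses in either direction are fitted relative to DMSO.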

[16] = BSK_4H_Eotaxin3: BioMAP Diversity Plus: 4H Assay for Eotaxin 3 Biomarker Activity (AID 2283000); conditions: primary human endothelial cells (HUVEC); actives raise or lower the signal;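 note: CCL26 protein level quantified by ELISA in parallel with SRB cytotoxicity check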
Summary of the method: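 Endothelial primary cells (human umbilical vein) exposed to compound for 24 h. ELISA detection of Eotaxin-3.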

[17] = read-out: Intercellular Adhesion Molecule 1 (ICAM1), ICAM1 (gene 3383); assay: BSK_3C_ICAM1: BioMAP Diversity Plus: 3C Assay for Intercellular Adhesion Molecule 1 (ICAM1) Biomarker Activity (AID 2283003); conditions: primary human endothelial cells (HUVEC); actives raise or lower the signal
Summary of the method: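 HUVEC primary cells stimulated under 3C conditions; ICAM1 measured by ELISA 24 h after compound dosing. Curves fitted bidirectionally against the DMSO baseline. Overt cytotoxicity checked by SRB staining of parallel cultures.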

[18] = BSK_3C_Proliferation: Cell Proliferation Assessment in the BioMAP Diversity Plus: 3C Assay (AID 2283006); conditions: primary human endothelial cells (HUVEC);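 for AC50: potency may reflect either rise or fall in cell number versus DMSO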
Summary of the method: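 Subconfluent HUVEC (3C system) cultured with chemical; relative cell number read at 48 h by sulforhodamine B total-protein staining (0.1% SRB after 10% TCA fixation, 560 nm). Bidirectional fit relative to DMSO.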

[19] = ATG_NF_kB_CIS: Attagene CIS-FACTORIAL HepG2 Assay for human Nuclear Factor Kappa B (NF-kB) (AID 2282991); conditions: HepG2 Attagene cis-factorial NF-kB reporter mRNA; actives raise or lower the signal
Summary of the method: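 HepG2 cells transfected with cis-promoter-driven reporter units, so endogenous transcription factor activity is measured. Reporter mRNA quantified 24 h after dosing by RT-PCR and capillary electrophoresis, with bidirectional fitting against DMSO.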

[20] = biological target: human Retinoic Acid Receptor beta (RARb), RARB (gene 5915) (UniProt P10826); assay: ATG_RARb_TRANS: Attagene TRANS-FACTORIAL HepG2 Assay for human Retinoic Acid Receptor beta (AID 2283004; active = hit-call score of the fitted dose curve at least 0.9, where 1 is the maximum)
Summary of the method: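 HepG2, transient MRTU transfection, NR–Gal4 chimera, 24 h treatment; RT-PCR plus CE fluorescence detection of reporter mRNA; gain of signal vs DMSO.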

Measured: AC50

Retinoic acid receptor alpha (Homo sapiens), sequence (P10276 whole entry, looked up, the tested form may be a part): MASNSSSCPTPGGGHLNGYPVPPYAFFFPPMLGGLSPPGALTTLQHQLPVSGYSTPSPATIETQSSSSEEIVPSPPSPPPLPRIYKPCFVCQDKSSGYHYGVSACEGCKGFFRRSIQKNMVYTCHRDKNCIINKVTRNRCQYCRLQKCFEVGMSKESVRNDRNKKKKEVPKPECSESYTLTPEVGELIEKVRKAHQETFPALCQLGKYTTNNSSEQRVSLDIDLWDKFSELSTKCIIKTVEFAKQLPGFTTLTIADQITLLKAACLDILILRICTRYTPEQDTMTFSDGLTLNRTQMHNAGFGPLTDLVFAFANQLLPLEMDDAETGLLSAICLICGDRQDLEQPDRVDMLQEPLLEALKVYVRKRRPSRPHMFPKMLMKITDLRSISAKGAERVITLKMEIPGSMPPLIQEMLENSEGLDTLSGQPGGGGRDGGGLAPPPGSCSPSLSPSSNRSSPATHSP
Cellular tumor antigen p53 (Homo sapiens), sequence (P04637 whole entry, looked up): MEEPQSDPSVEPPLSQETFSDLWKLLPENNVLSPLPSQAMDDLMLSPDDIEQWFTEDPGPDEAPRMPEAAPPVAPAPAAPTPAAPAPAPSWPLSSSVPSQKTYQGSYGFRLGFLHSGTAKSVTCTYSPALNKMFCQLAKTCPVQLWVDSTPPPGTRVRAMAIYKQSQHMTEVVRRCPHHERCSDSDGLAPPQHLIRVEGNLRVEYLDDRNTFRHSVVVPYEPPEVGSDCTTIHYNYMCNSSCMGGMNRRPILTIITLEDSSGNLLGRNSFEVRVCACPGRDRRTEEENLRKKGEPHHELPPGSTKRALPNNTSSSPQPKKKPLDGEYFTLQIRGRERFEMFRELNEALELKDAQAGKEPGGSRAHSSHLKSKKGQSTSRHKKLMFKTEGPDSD
Peroxisome proliferator-activated receptor gamma (Homo sapiens), sequence (P37231 whole entry, looked up, the tested form may be a part): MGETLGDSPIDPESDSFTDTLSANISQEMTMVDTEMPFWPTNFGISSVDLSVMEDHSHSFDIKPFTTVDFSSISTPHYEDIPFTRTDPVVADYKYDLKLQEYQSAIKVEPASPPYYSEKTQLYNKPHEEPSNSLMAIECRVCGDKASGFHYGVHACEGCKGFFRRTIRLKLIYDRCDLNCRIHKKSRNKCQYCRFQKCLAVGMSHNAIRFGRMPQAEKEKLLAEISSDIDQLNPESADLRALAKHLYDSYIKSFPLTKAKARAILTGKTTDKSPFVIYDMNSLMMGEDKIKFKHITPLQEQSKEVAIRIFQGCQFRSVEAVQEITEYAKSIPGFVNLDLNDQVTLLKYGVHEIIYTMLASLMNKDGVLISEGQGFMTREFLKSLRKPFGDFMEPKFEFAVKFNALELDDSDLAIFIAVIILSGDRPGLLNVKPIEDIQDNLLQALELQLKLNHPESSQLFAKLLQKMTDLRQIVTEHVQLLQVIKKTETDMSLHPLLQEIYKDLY
human Peroxisome Proliferator-activated Receptor delta (PPARd), PPARD (gene 5467), sequence (Q03181 whole entry, looked up, the tested form may be a part): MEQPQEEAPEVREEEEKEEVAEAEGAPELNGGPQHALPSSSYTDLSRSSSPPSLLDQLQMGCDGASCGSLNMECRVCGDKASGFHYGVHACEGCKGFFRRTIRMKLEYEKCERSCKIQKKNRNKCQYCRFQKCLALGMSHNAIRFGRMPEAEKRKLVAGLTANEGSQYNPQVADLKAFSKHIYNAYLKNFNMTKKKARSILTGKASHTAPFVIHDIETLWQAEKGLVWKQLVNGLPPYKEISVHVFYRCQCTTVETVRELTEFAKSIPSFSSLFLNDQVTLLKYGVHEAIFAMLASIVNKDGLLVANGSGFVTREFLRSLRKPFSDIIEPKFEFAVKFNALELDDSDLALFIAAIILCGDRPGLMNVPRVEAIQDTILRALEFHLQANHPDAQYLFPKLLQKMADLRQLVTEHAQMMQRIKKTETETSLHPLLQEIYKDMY
human RAR-related Orphan Receptor beta (RORb), RORB (gene 6096), sequence (Q92753 whole entry, looked up, the tested form may be a part): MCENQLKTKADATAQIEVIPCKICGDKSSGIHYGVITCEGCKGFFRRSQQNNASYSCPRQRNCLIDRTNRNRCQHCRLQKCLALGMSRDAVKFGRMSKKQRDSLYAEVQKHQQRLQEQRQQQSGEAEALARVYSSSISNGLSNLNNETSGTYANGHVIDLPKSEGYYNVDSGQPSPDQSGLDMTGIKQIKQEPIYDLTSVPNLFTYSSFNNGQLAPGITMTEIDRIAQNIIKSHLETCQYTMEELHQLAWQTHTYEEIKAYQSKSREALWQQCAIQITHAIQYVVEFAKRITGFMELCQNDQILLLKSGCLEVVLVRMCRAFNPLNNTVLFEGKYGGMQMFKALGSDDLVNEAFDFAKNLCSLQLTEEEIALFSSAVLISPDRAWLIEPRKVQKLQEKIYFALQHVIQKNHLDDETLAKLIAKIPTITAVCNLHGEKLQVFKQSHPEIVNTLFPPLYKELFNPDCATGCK
human Retinoic Acid Receptor gamma (RARg), RARG (gene 5916), sequence (P13631 whole entry, looked up, the tested form may be a part): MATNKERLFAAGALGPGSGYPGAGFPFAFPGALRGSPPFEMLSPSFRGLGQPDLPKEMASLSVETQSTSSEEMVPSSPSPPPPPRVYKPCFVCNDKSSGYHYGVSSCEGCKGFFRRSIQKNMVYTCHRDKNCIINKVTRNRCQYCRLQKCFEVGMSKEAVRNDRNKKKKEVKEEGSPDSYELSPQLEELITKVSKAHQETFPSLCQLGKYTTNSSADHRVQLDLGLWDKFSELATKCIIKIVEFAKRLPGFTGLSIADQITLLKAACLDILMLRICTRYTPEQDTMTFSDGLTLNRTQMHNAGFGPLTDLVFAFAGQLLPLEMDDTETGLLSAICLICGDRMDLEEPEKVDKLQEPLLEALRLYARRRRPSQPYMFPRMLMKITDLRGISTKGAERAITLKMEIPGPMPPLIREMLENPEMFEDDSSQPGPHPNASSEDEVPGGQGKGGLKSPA
Myc proto-oncogene protein (Homo sapiens), sequence (P01106 whole entry, looked up, the tested form may be a part): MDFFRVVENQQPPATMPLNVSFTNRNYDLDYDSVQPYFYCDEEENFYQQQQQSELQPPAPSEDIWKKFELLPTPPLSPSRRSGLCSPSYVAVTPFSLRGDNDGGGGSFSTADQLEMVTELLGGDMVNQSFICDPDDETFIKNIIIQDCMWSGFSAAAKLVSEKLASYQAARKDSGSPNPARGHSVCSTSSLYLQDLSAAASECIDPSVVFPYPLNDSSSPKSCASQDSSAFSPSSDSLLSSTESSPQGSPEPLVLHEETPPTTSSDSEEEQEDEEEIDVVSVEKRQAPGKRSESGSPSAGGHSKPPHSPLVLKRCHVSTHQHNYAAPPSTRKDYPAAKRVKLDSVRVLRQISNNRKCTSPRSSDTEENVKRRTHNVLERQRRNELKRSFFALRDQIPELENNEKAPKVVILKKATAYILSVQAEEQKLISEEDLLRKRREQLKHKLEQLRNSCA
Nuclear receptor subfamily 1 group I member 2 (Homo sapiens), sequence (O75469 whole entry, looked up, the tested form may be a part): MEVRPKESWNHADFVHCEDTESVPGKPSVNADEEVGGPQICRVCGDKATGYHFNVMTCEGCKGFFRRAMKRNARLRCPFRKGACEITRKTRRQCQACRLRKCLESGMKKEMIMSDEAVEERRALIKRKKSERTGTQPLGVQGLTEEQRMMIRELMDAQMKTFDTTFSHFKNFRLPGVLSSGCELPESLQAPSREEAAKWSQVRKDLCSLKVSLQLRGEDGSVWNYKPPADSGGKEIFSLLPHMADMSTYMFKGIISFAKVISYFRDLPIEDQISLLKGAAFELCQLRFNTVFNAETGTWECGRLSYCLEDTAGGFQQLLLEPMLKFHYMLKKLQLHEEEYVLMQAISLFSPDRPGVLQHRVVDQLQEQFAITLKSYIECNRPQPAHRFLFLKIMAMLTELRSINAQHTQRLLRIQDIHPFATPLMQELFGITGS
human RAR-related Orphan Receptor gamma (RORg), RORC (gene 6097), sequence (P51449 whole entry, looked up, the tested form may be a part): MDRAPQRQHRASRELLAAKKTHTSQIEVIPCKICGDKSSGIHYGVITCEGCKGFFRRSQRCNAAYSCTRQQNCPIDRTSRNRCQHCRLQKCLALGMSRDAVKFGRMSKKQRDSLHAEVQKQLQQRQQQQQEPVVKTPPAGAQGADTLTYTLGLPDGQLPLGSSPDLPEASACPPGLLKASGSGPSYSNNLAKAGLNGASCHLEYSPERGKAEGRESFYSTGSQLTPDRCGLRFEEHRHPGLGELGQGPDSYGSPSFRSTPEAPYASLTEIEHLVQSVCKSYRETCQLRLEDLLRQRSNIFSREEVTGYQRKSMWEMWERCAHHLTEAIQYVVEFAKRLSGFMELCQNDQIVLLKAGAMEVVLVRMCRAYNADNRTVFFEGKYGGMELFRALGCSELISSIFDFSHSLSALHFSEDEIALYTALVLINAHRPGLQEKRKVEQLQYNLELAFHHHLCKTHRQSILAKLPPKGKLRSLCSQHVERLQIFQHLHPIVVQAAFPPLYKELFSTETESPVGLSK
human Peroxisome Proliferator-activated Receptor alpha (PPARa), PPARA (gene 5465), sequence (Q07869 whole entry, looked up, the tested form may be a part): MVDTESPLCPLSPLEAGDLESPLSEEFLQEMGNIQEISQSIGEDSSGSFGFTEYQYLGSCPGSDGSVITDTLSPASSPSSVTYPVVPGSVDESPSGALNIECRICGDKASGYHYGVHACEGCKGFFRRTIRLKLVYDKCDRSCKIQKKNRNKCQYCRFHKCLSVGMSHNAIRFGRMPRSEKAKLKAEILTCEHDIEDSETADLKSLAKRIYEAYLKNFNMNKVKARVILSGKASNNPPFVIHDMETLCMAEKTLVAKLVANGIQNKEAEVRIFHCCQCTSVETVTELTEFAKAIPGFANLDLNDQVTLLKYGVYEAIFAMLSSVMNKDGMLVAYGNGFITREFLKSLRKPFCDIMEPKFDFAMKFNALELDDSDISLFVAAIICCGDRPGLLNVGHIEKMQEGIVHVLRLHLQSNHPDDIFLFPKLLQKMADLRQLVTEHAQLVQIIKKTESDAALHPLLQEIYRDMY

CCCCOC(C)=O
not listed: [13] | [14] | [15] | [16] | [17] | [18] | [19] | [20]
inactive: all other assays above

COCC(=O)N(c1c(C)cccc1C)[C@H](C)C(=O)OC
active: [9] 20.2 µM
not listed: [6] | [11] | [19] | [20]
inactive: all other assays above

CCOc1ccc(N)cc1
inactive: [1] | [19] | [2] | [4] | [5] | [20]

CCN(CCO)CCO
inactive: [1] | [2] | [3] | [4] | [5]

Cc1cc(SCc2sc(-c3ccc(C(F)(F)F)c(F)c3)nc2C)ccc1OCC(=O)O
inactive: [1] | [19] | [2]
active: [4] 47.1 µM | [5] 0.201 µM | [8] 0.887 µM | [9] 2.05 µM

Cc1cc(C(C)(C)c2ccc(O)c(C)c2)ccc1O
inactive: [1] | [16] | [6] | [17] | [10] | [12]
active: [2] 11.7 µM | [3] 34.8 µM | [4] 33.7 µM | [13] 13.6 µM | [14] 10 µM | [15] 15 µM | [18] 14.3 µM | [8] 5.48 µM | [9] 3.26 µM

CCC[CH2][Sn]([Cl])([Cl])[CH2]CCC
active: [19] 1.99 µM | [2] 0.315 µM | [8] 0.73 µM
inactive: [1] | [4] | [6]

C=C(C)C(=O)OCC(CC)CCCC (stereo unspecified)
inactive: [1] | [19] | [2] | [4] | [8] | [9]

O=C(O)CC(O)(CC(=O)O)C(=O)O
inactive: [1] | [2] | [3] | [4] | [5] | [6] | [8]

O=C(O)COc1ccc(Cl)cc1
inactive: [1] | [2] | [3] | [4] | [5] | [6] | [8]

CCCCOP(=O)(CCCC)OCCCC
inactive: [1] | [2] | [3] | [4] | [6] | [11]
active: [8] 38.4 µM | [9] 8.52 µM

O=[N+]([O-])c1ccccc1O
inactive: [1] | [2] | [3] | [4] | [5] | [8] | [9] | [10] | [11]

O=[N+]([O-])c1c2ccccc2cc2ccccc12
active: [2] 5 µM | [8] 1.27 µM | [9] 4.7 µM
inactive: [1] | [3] | [4] | [7]
